Several values for one entry are separate records, joined by “and”; a condition that tells them apart may be missing. Identical values can stand only once. Among all 640,000 compounds or so, about 9,300 (1.5%) were called active. The full list was thinned out, with actives kept by preference. Unmarked numbers belong to inactive results. No stated cut-off is given here; in the data, active means inhibition above about 32%; inactive means the rest.
Assay: TEAD-YAP interaction inhibition, primary screen, TEAD-YAP interaction inhibitor project, luminescence, HEK-TIYL cells (AID 1259422);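 further: 0% = median of test compound wells and 100% = reference inhibitor wells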
Settings: TEAD-Gal4/YAP UAS-luciferase luminescence, at 9.12 µM, stronger effect = higher value

Structure (SMILES) | inhibition
COc1ccc(NC(=O)c2sc3nc(-c4cccc([N+](=O)[O-])c4)cn3c2C)cc1 | 4.9%
COc1ccc(NC(=O)CN(c2cc(C(F)(F)F)ccc2Cl)S(=O)(=O)c2ccccc2)cc1 | 56.2% (active)
COc1ccc(-c2nc(CSCC(=O)NC3CCCCCC3)c(C)o2)cc1OC | 2.93%
Cc1ccc(-c2cc(C(=O)OCC(C)C)c3cccc(C)c3n2)cc1 | 3.59%
CCOc1ccc(-n2c(SCc3cc(C(C)=O)ccc3OC)nc3c(sc(=S)n3-c3ccccc3)c2=O)cc1 | -3.25%
O=C1N[C@H](Cc2ccc(O)cc2)C(=O)N2CCN(C(=O)Oc3ccc(Cl)cc3)C[C@H]12 | -0.03%
COc1ccccc1N1CCN(/N=C(\C)c2cccs2)CC1 | -19.5%
COc1cc(Nc2nc(-c3ccc(C(=O)NC4CC4)cc3)nc3c2ncn3-c2ccsc2)cc(OC)c1OC | 22.8%
Cc1cccc(N2CCN(C(=O)c3cccc(N4C(=O)C(C)CS4(=O)=O)c3)CC2)c1 (stereo not drawn) | -2.6%
CCCCCCCc1ccc(C(=O)Oc2ccc(Br)cc2)cc1 | 8.27%
Cc1ccc(S(=O)(=O)Nc2ccc3oc(C)c(C(=O)NN)c3c2)cc1 | 10.1%
O=C(Nc1cccc(NC(=O)c2ccc(-c3ccccc3[N+](=O)[O-])o2)c1)c1ccco1 | -5.61%
CCCCOC(=O)c1cccc(NC(=O)COc2ccc(C)c(C)c2)c1 | -33.7%
COC(=O)c1ccc(C(=O)NCC2CCC3(CCN(Cc4ccccn4)CC3)O2)cc1 (stereo not drawn) | 9.59%
Cc1ccccc1-n1c(=S)sc2c(=O)n(-c3ccccc3)c(SCc3cccc([N+](=O)[O-])c3)nc21 | -6.72%
Cn1c(=O)n(CC(=O)Nc2ccc(F)cc2)c(=O)c2ccccc21 | 14%
CCCCN(CCCC)C(=O)Nc1nc2ccccc2[nH]1 | 59.5% (active)
Cc1ccc(N2C(=O)Cc3c2nc(N)c2c(N)nc(N4CCCCC4)c(C#N)c32)cc1C | 18.1%
COc1cc(Nc2nc(NCc3cccnc3)c3ncn(-c4ccsc4)c3n2)cc(OC)c1OC | 30.7%
Cc1nonc1CN(C)C(=O)c1cc(COc2cccc(C(F)(F)F)c2)on1 | -10.6%
C=C(C)C1C=C(C)/C(=N/NC(=O)c2ccc(N3CCCC3=O)cc2)CC1 (stereo not drawn) | 0.92%
CC(C)(C)c1cc(C(=O)N/N=C/c2c(O)ccc3ccccc23)n[nH]1 | -0.43%

Structure (SMILES) | inhibition
CCN1CCSc2ccc(C(=O)NCCCOC)cc21 | 0.64%
Cc1ccc(CCNC(=O)CCCNS(=O)(=O)c2ccc3c(c2)CCC(=O)N3)cc1 | 1.68%
NC1=NC(=O)/C(=C\c2ccc3ncccc3c2)S1 | 52.6% (active)
N#Cc1ccsc1NC(=O)COC(=O)CC12CC3CC(CC(C3)C1)C2 | -33.5%
O=C(CSc1nnc(NC(=O)C2CCC2)s1)NCc1cccs1 | 5.18%
CCOC(=O)c1ccc2c(c1)C(=O)N(c1ccc3ccccc3c1)C2=O | -2.85%
COc1ccc(-c2nc(NCCO)c3ncn(-c4ccsc4)c3n2)cn1 | 41.7% (active)
C/C(CC(=O)NC1CCCC1)=N\NC(=O)COc1cccc(C)c1 | -8.3%
Brc1ccc(C2=CC(c3cccc(Br)c3)n3ncnc3N2)cc1 (stereo not drawn) | 3.83%
c1coc(CNc2ncnc3ccccc23)c1 | 36.3% (active)
Fc1cccc(Cn2nnc(-c3ccc4c(c3)OCO4)n2)c1 | -36.6%
Cc1cccc(C)c1NS(=O)(=O)c1ccc2c(c1)oc(=O)n2C | -6.37%
Cc1cc(C)cc(Cn2c(NCc3ccncc3)cc(=O)n(C)c2=O)c1 | 33.7% (active)
O=C(c1nc2ccc(Cl)cn2c1CNCCn1cccn1)N1CCc2ccccc2C1 | 7.89%
O=C(/C=C\c1ccccc1)N1CCN(Cc2nnnn2-c2cccc(F)c2)CC1 | 14.7%
COc1ccc(CNc2nc(-c3ccccc3)nc3c2ncn3C(C)C)cc1 | -3.1%
Fc1ccc(C2=Nc3ccc(F)cc3C(C3CC3)=NN2)cc1 | -2.31%
Cc1cccc(-c2nc(-c3ccc(Cl)cc3)no2)c1 | -40.1%
Cc1nc(NC(=O)c2cc(Br)ccc2Cl)sc1C | -57.6%
CCCCOc1ccc(-c2[nH]nc3c2C2(C(=O)Nc4ccc(C)c(Br)c42)C(C#N)=C(N)O3)cc1 (stereo not drawn) | 3.07%
Cc1ccc(C(NC(=O)Cc2ccccc2)c2ccc3cccnc3c2O)cc1 (stereo not drawn) | 82.5% (active)
Cc1ccc(NC(=O)C(=O)NCCC2CCCCN2S(=O)(=O)c2ccc(C)cc2)cc1 (stereo not drawn) | 17.1%

Structure (SMILES) | inhibition
O=C(COc1ccc(Cl)c(Cl)c1)NC(Cc1ccccc1)C(=O)O (stereo not drawn) | 9.8%
Cc1ccccc1C(=O)NCC1(c2cccs2)CC1 | -38.7%
O=C(N/N=C/c1cc(Br)ccc1O)c1cc(Br)ccc1O | -12%
CCOC(=O)C1=CN(C(C)C)C=C(C(=O)OCC)C1c1cccc([N+](=O)[O-])c1 | 4.81%
COc1ccc2c(c1OC)C(=O)N(c1ccc(O)cc1)C2 | 67.1% (active)
COc1ccc(-c2csc(=Nc3ccccc3)n2C)cc1 | -28.4%
Cc1cnc(Nc2ccc3ncccc3c2)nc1Nc1ccccc1 | 29.6%
CCN1CCCC1CNC(=O)CSCc1nc(-c2ccccc2F)oc1C (stereo not drawn) | -9.37%
CCN(C(=O)C1CCC1)c1nnc(-c2ccc(OC)cc2)s1 | -89.3%
CC(=O)Nc1ccc2nc3c(cc2c1)[nH]c1ccccc13 | 32.4% (active)
Cn1nccc1-c1cc(F)cc(-c2ccnc(Nc3ccc(-n4cnc(N5CCOCC5)n4)cc3)n2)c1 | 9.9%
CCCOC(=O)c1[nH]c2c(c1C)C(=O)CC(c1cccs1)C2 (stereo not drawn) | 54.8% (active)
COc1ccc(OC(C)C(=O)Nc2cccc(Br)c2)cc1 (stereo not drawn) | 5.3%
N#Cc1ccccc1OCCCCn1cnc2ccccc21 | 35% (active)
CC(=O)Nc1nc2cc([N+](=O)[O-])c(C)cc2s1 | -21.7%
CCOC(=O)c1c(NC(=O)/C=C/C(=O)O)sc(C)c1C | 28.1%
COc1cc(Br)cc(/C=N\NC(=O)c2ccc(C)nc2)c1O | 35.4% (active)
N#Cc1ccc(-c2csc(NC(=O)c3cc([N+](=O)[O-])ccc3Cl)n2)cc1 | 14%
CC(C)(C)c1ccc(C(=O)NNC(=O)C(=O)NCc2ccccc2)cc1 | -5.07%
Cc1[nH]n(-c2ccc([N+](=O)[O-])cc2)c(=O)c1C=NCCN1CCN(C(=O)/C=C/c2ccccc2)CC1 | 13.1%
Fc1ccc(C2C=C(c3cccs3)NC(=S)N2)cc1 (stereo not drawn) | 13.5%
CNC(=O)c1ccccc1Nc1nc(Nc2ccc(-n3cnc(-c4ccc(C)nc4)n3)cc2)ncc1Cl | 8.52%

Structure (SMILES) | inhibition
COc1ccc(C2CC(=O)NC3=C2C(=O)CC(c2ccccc2Cl)C3)cc1 (stereo not drawn) | 6.64%
COc1cc(OC)cc(-n2nc(C(=O)N3CCN(c4cccc(Cl)c4)CC3)c3ccccc3c2=O)c1 | 9.86%
CC1CCc2c(sc(NC(=O)c3cc4ccccc4oc3=O)c2C#N)C1 (stereo not drawn) | 11.2%
CCc1ccccc1N(CC(=O)Nc1cccc(F)c1)S(C)(=O)=O | -13.9%
COc1cccc(-c2cnc3ccc(NCc4ccco4)nn23)c1 | 8.66%
Cc1csc(=Nc2ccccc2)n1C1CCCC1 | -5.23%
O=C(CO/N=C/c1ccccc1)N=Nc1c(O)[nH]c2ccccc12 | 5.66%
CN(C(=O)Cn1nc2c3ccccc3nc(C3CC3)n2c1=O)C1CCCCC1 | -4.4%
CCCCOC(=O)C(C)Oc1ccc2c(=O)c(-c3ccc(Cl)cc3)coc2c1 (stereo not drawn) | -32.8%
N#Cc1c(NC(=O)c2cc([N+](=O)[O-])nn2Cc2ccccc2)sc2c1CCC2 | 2.14%
Cc1cccc(Cn2c(NCc3ccc4c(c3)OCO4)nc3c2c(=O)n(C)c(=O)n3C)c1 | 3.24%
CCOC(=O)C1=C(C)N=c2s/c(=C\c3ccc(-c4ccc([N+](=O)[O-])cc4)o3)c(=O)n2C1c1cccs1 (stereo not drawn) | 6.56%
COc1cccc(CC2=NOC(C(=O)NC(C)Cc3ccsc3)C2)c1 (stereo not drawn) | -35%
Nc1c(C(=O)OCC(=O)NCc2ccc3c(c2)OCO3)[nH]c(=O)[nH]c1=O | -6.24%
CC1CCCN(C(=O)CN2C(=O)c3ccccc3S2(=O)=O)C1 (stereo not drawn) | 32.8% (active)
O=C(Nc1ccccc1Br)c1ccc(Cl)c([N+](=O)[O-])c1 | -1.84%
Oc1cccc(/C=N/Nc2ccc(Cl)nn2)c1O | 79.2% (active)
Cc1cc(C(=O)N(Cc2ccccc2)C(C)C2CC2)c(Cl)cc1Cl (stereo not drawn) | -10.9%
CCOC(=O)Nc1cc(=O)c2cc(C)ccc2o1 | 41.8% (active)
Cc1cc(C)nc(NS(=O)(=O)c2ccc(N/C=C\C(=O)c3cccs3)cc2)n1 | 49.6% (active)
COc1cccc(C(=O)/C=C\Nc2ccc(S(=O)(=O)Nc3nc(C)cc(C)n3)cc2)c1 | -30.1% and -6.6%
Cc1ncn(-c2ccc(Nc3ncc4cccc(-c5ccc6scnc6c5)c4n3)cc2)n1 | 3.89%

Source: PubChem BioAssay AID1259422 (The Scripps Research Institute Molecular Screening Center, 2018)
